A selection: hits, their analogues and other compounds. The true share with any hit is near 11%.
G9a inh – G9a (human) methyltransferase inhibition; 350,000 compounds, 8.8% hits; Potency, µM (highest dose often 102 µM), inactives show top-dose activity, negative = inhibition, hits mostly inhibitors; AID 504332; Q96KQ7; G9a H3K9 monomethylation, AlphaScreen, 2 h; also: % is scaled to controls: 0 for no effect and ±100 for the full control effect; nearly all actives have a fitted effect of over 75% in size
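AlphaScreen detection with an anti-monomethyl H3K9 antibody quantified product after a 2 h room-temperature reaction containing 500 nM biotinylated H3K9 peptide, 20 µM SAM and 20 nM enzyme, which had been preincubated 15 min with compound.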
L3MBTL1 block – inhibitors of human L3MBTL1 | AlphaScreen L3MBTL1–H3K9me1 peptide binding | Q9Y468 | 230,000 compounds, 0.66% hits | Potency, µM (highest dose often 57.1 µM), for inactives: at the top dose activity, negative = inhibition, most hits filed as inhibitors | AID 485360; also: % is scaled to controls: 0 for no effect and ±100 for the full control effect; nearly all actives have a fitted effect of over 60% in size
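Displacement of a biotinylated histone H3(1-15) peptide monomethylated at Lys9 (75 nM) from L3MBTL1 (50 nM) was measured by AlphaScreen after a 30 min room-temperature compound incubation; cefsulodin titration served as intraplate control.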
HP1b chromo inh – inhibitors of HP1-beta chromodomain binding to methylated histone tails | Potency, µM (doses to about 114 µM), for the others: at the highest dose activity change, negative = inhibition, usual class: inhibitors | AlphaScreen HP1-beta / biotin-H3K9me3 peptide binding | 390,000 compounds, 0.56% hits | P83916; also: nearly all actives have a fitted effect of over 70% in size
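Compound inhibition of the preformed complex between 50 nM HP1-beta and 50 nM biotinylated H3K9me3 peptide was read by AlphaScreen. Buffer was PBS pH 7.4 with 0.01% Tween-20. Incubations ran 30 min at room temperature, with 10 ug/mL donor/acceptor beads.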
JMJD2A Tudor – blocks the human JMJD2A Tudor domain. O75164. AlphaScreen JMJD2A-Tudor / H3K4me3 peptide binding. Potency, µM (doses to about 114 µM), inactives show at the top dose activity change, negative = inhibition, hits mostly inhibitors. 390,000 compounds, 4.4% hits; also: % is scaled to controls: 0 for no effect and ±100 for the full control effect; nearly all actives have a fitted effect of over 50% in size
BAZ2B block – BAZ2B (human) inhibition. AlphaScreen BAZ2B-H3K14Ac peptide displacement. Potency, µM (top dose mostly 114 µM), for inactives: top-dose activity change, negative = inhibition, hits mostly inhibitors. 360,000 compounds, 4.4% hits. AID 504333; also: % is scaled to controls: 0 for no effect and ±100 for the full control effect; nearly all actives have a fitted effect of over 60% in size
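Multi-concentration screen (max 110 uM) measuring displacement of acetylated histone H3 peptide from BAZ2B by AlphaScreen, using 50 nM protein, 50 nM peptide and 10 ug/mL streptavidin donor plus Ni-chelate acceptor beads.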
An asterisk follows results filed as active; [ ] = dose if it differs, or a comment. Calls follow the shape of the dose curve; as a rule, active = well fitted inhibition curve with a large enough effect; inconclusive = small, poorly fitted or top-dose-only effect; inactive = no such curve, though single readings can be large or run the other way. Potency is read from the fitted curve at half-maximal effect.

Results for Cc1cc2nc(-c3ccc(OCc4ccc(F)cc4)cc3)cc(C(F)(F)F)n2n1 ?
G9a inh: 18%[59 µM]; HP1b chromo inh: 37%; JMJD2A Tudor: -2%; BAZ2B block: 5%

What do the screens show for `O=C(CSc1ccc(Cl)cc1)NNC(=O)c1ccco1`?
G9a inh: 29%; HP1b chromo inh: 32%; JMJD2A Tudor: -12%; BAZ2B block: -10%

Results for CC(=O)Oc1ccc(C(=O)Nc2cccc(C(=O)c3ccc(C)c(C)c3)c2)cc1 ?
G9a inh: inconclusive; L3MBTL1 block: -7%; HP1b chromo inh: 12%; JMJD2A Tudor: -28%; BAZ2B block: -7%

How did COc1ccc(NCc2nn(CC(=O)c3ccc(Br)cc3)c3[n+]2CCCCC3)cc1 do in these assays?
G9a inh: 35µM*; L3MBTL1 block: -19%; HP1b chromo inh: -17%; JMJD2A Tudor: 45µM*; BAZ2B block: 35µM*

Results for COc1cc(/C=N/NC(=O)CCOc2ccccc2C)cc(Br)c1O ?
G9a inh: 50µM*; HP1b chromo inh: -1%; JMJD2A Tudor: 0%[11.4 µM]; BAZ2B block: -16%

How did COCC(=O)N/N=C\c1ccc(OC/C=C/c2ccccc2)c(OC)c1 do in these assays?
G9a inh: 56%; HP1b chromo inh: 21%; JMJD2A Tudor: -20%; BAZ2B block: -23%

Results for Cc1ccc(NC(=S)NNC(=S)Nc2ccc(C)cc2)cc1 ?
HP1b chromo inh: -12%; JMJD2A Tudor: -29%

Results for O=C(CN1CCN(c2ccccc2O)CC1)Nc1ccc2c(c1)CCC2 ?
G9a inh: 71µM*; L3MBTL1 block: 0%; HP1b chromo inh: -12%; JMJD2A Tudor: inconclusive; BAZ2B block: -9%

How did CCOc1ccc(-c2nnc(SCC(=O)Nc3ccc4c(c3)c3ccccc3n4CC)n2N)cc1 do in these assays?
G9a inh: inconclusive; L3MBTL1 block: -9%; HP1b chromo inh: 2%; JMJD2A Tudor: inconclusive; BAZ2B block: 71µM*

Results for O=C(Nc1cccc(F)c1)C1CCCN(S(=O)(=O)c2cnc[nH]2)C1 (configuration not stated) ?
G9a inh: -5%; HP1b chromo inh: 28%; JMJD2A Tudor: -8%; BAZ2B block: -4%

What do the screens show for `CCOc1ccccc1C(=O)Nc1ccc(S(=O)(=O)Nc2onc(C)c2C)cc1`?
G9a inh: -6%[59 µM]; HP1b chromo inh: 24%; JMJD2A Tudor: -8%; BAZ2B block: -2%

How did O=C(c1ccc2c(c1)OCO2)N(Cc1ccco1)C1(C(=O)NC2CCCCC2)CCCCC1 do in these assays?
G9a inh: 79µM*; HP1b chromo inh: -10%; JMJD2A Tudor: -22%; BAZ2B block: -6%

Results for CCN1CCN(Cc2ccc(NC(=O)c3ccc(C)c(NC(=O)c4ccc5n[nH]nc5c4)c3)cc2C(F)(F)F)CC1 ?
G9a inh: -14%[12.7 µM]; HP1b chromo inh: 41%; JMJD2A Tudor: -19%; BAZ2B block: -18%

What do the screens show for `CC(C)CCNC(=O)c1ccc2nc(CCc3ccccc3)oc2c1`?
G9a inh: 3%[59 µM]; HP1b chromo inh: 31%[57 µM]; JMJD2A Tudor: 9%; BAZ2B block: 4%

How did O=C(NCc1ccccc1)C(c1ccncc1)N(C(=O)c1ccccn1)c1ccccc1 (configuration not stated) do in these assays?
G9a inh: 22µM*; HP1b chromo inh: 47%; JMJD2A Tudor: 25µM*; BAZ2B block: 50µM*

What do the screens show for `N#CCCN(C(=S)NC(=O)c1cccs1)c1ccccc1F`?
G9a inh: 4µM*; L3MBTL1 block: -8%; HP1b chromo inh: inconclusive; JMJD2A Tudor: inconclusive; BAZ2B block: inconclusive

What do the screens show for `COc1ccc(S(=O)(=O)NNC(=O)c2cccs2)cc1`?
G9a inh: 45µM*; L3MBTL1 block: -10%; HP1b chromo inh: 27%; JMJD2A Tudor: -9%; BAZ2B block: -12%

What do the screens show for `CCc1ccc(CN2CCc3nc(Nc4ccc5c(c4)OCCO5)ncc3C2)cc1`?
G9a inh: 0%[12.7 µM]; HP1b chromo inh: inconclusive; JMJD2A Tudor: 28µM*; BAZ2B block: 14µM*

Results for CCOC(=O)c1c(/N=C/c2ccc(C)cc2O)sc2c1CCC2 ?
G9a inh: 45µM*; L3MBTL1 block: -1%; HP1b chromo inh: -38%; JMJD2A Tudor: -27%; BAZ2B block: inconclusive

What do the screens show for `CC(NO)C(C)(C)NO` (configuration not stated)?
G9a inh: inconclusive; L3MBTL1 block: 9%; HP1b chromo inh: inconclusive; JMJD2A Tudor: 40µM*; BAZ2B block: -28%

What do the screens show for `CCc1cccc(Nc2c([N+](=O)[O-])cc(C(=O)N3CC(=O)Nc4ccccc43)cc2[N+](=O)[O-])c1`?
G9a inh: 25µM*; L3MBTL1 block: inconclusive; HP1b chromo inh: inconclusive; JMJD2A Tudor: inconclusive; BAZ2B block: 10µM*

What do the screens show for `CS(=O)(=O)CCSc1ncccc1C(=O)NCc1cccs1`?
G9a inh: 1%; L3MBTL1 block: 12%; HP1b chromo inh: 31%; JMJD2A Tudor: -8%; BAZ2B block: 1%

How did Cc1nc(-c2ccc(S(=O)(=O)N3CCN(c4ccccc4)CC3)cc2)co1 do in these assays?
G9a inh: -5%; HP1b chromo inh: 26%; JMJD2A Tudor: -7%; BAZ2B block: -14%[57.1 µM]

How did OCCNCCOCCOc1ccccc1-c1ccccc1 do in these assays?
G9a inh: 8.9µM*; L3MBTL1 block: -3%; HP1b chromo inh: inconclusive; JMJD2A Tudor: 3.2µM*; BAZ2B block: inconclusive

What do the screens show for `CCN(CC)CCCOC(=O)c1ccc(OC)cc1O`?
L3MBTL1 block: -1%; HP1b chromo inh: 17%; JMJD2A Tudor: -16%; BAZ2B block: -38%

Results for O=C(CSc1nc2cc(C(=O)NC3CCCC3)ccc2c(=O)n1CC1CCCO1)c1ccc(F)cc1 (configuration not stated) ?
G9a inh: 0%[59 µM]; HP1b chromo inh: -13%; JMJD2A Tudor: -14%; BAZ2B block: -5%

What do the screens show for `O=C(COC(=O)c1ccc2ccccc2c1)Nc1ncc(C(F)(F)F)cc1Cl`?
G9a inh: 13%[12.7 µM]; HP1b chromo inh: 18%; JMJD2A Tudor: -6%; BAZ2B block: 10%

What do the screens show for `C[N+](C)(C)CCN(Cc1ccc(Cl)cc1)c1ccccn1`?
G9a inh: 11%[59 µM]; L3MBTL1 block: 2%; HP1b chromo inh: 23%; JMJD2A Tudor: -35%; BAZ2B block: 50µM*

Results for CCOC(=O)Cc1ccc(NC(=O)N(Cc2ccc(OC)cc2)C2CCN(C(C)=O)CC2)cc1 ?
G9a inh: 3%[59 µM]; HP1b chromo inh: 3%; JMJD2A Tudor: -16%; BAZ2B block: -2%

What do the screens show for `COc1ccc2oc(=O)c(C(=O)NCCc3c(C)[nH]c4ccc(C)cc34)cc2c1`?
G9a inh: inconclusive; HP1b chromo inh: inconclusive; JMJD2A Tudor: inconclusive; BAZ2B block: 25µM*

From PubChem BioAssay
